Results published in PubChem BioAssay (Tox21).
Inconclusive results are not listed. A number with no mark means an inactive call. The source made the active and inactive calls. Calls come from the whole dose curve.

Each molecule was assayed against 5-hydroxytryptamine receptor 2A (Homo sapiens) (UniProt P28223) (assay: 5-hydroxytryptamine receptor 2A (HTR2A) small molecule antagonists, cell-based qHTS assay (AID 1963586; note: nearly all actives have a fitted effect of over 45% in size)). Conditions: HTR2A-CHO cells, DOI-induced calcium flux, fluorescence; series mostly up to 61.5 µM; activity, negative = inhibition: at the top concentration.
Description: National Center for Advancing Translational Sciences [NCATS]
Division of Preclinical Innovation [DPI]
U.S. Environmental Protection Agency [EPA]
National Institutes of Environmental Health Sciences [NIEHS]
National Toxicology Program [NTP]
U.S. Food and Drug Administration [FDA]
The HTR2A receptor is a subtype of the 5-HT2 receptor that belongs to the serotonin receptor family and is a G protein-coupled receptor (GPCR). The HTR2A-CHO cell line stably expressing human 5-hydroxytryptamine receptor 2A (HTR2A) can be used for screening antagonists of interactions between 5-HT2 and its ligands. The HTR2A-CHO calcium flux assay is a homogeneous fluorescence-based assay for detecting the intracellular calcium level using FDSS kinetic plate reader system.
Tox21 Assay Protocol Summary:
HTR2A-CHO cells were dispensed at 2000 cells/3uL/well in 1536-well black-clear bottom plates using a Multidrop Dispenser. After the assay plates were incubated at a 37 C/5% CO2 incubator for 18 h, 3 uL of Dye Loading Buffer was transferred to the assay plate by a Flying Reagent Dispenser. The assay plates were incubated at 37 C for 1h. For antagonist mode, 23 nL of compounds dissolved in DMSO, positive controls or DMSO only was transferred to the assay plate by a pin tool. After 5 min incubation at room temperature, 1.5 uL of 4-Iodo-2,5-dimethoxy-alpha-methylbenzeneethanamine hydrochloride (DOI) at 4nM was added to each well. The fluorescence intensity in the plates was measured using FDSS 7000EX kinetic plate reader for 3 min at 1 sec intervals.
% is set by controls: 0 for no effect and ±100 for the full control effect.

Sequence of 5-hydroxytryptamine receptor 2A (Homo sapiens) (P28223 whole entry, looked up): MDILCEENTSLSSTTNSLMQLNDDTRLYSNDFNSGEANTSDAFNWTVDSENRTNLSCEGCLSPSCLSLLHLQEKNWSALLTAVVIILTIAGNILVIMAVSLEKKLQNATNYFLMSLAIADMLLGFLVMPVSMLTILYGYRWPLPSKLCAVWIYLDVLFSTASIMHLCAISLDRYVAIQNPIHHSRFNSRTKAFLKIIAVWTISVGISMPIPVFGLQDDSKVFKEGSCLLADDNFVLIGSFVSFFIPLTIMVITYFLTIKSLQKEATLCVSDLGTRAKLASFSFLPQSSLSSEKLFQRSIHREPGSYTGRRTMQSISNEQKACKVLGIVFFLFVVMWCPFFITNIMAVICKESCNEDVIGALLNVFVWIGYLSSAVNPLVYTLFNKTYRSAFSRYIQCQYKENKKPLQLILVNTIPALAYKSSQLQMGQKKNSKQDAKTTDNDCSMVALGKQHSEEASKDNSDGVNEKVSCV

SMILES | activity, negative = inhibition | Potency
CC(C)N=C(N)/N=C(\N)Nc1ccc(Cl)cc1 | -10.4% [at 28.5 µM] | 
CCCCCCCCCCCC(=O)OC[C@@H](O)[C@H]1OC[C@H](OCCO)[C@H]1OCCO | -6.39% | 
O=Cc1ccc(Cl)cc1 | -25.1% | 
C=Cc1ccccn1 | 14.4% | 
CCOC=C(C(=O)OCC)C(=O)OCC | -4.93% | 
CCCCNc1ccccc1 | -5.6% | 
CC(CO)CO | 5.8% | 
O=C(/C=C/c1ccccc1)OCc1ccccc1 |  | inactive
c1ccc2cc3c4ccccc4c4ccccc4c3cc2c1 | 22.1% | 
O=C(Oc1ccccc1)c1ccccc1 | 5.42% | 
C=C(C)C(=O)NCCC[N+](C)(C)C | 5.54% | 
[Cl][In]([Cl])[Cl] |  | inactive
Cc1ccc(C=O)cc1 | 7.82% [at 28.5 µM] | 
CCCC(C)CCC(C)=O (stereo not given) | 27.5% | 
O=C(O)CCCCCC(=O)O | 54.8% | 
CC(C)COC(=O)c1ccc(N)cc1 | 0.903% [at 28.5 µM] | 
COc1ccccc1C=O | 6.42% | 
CC(C)=CCC/C(C)=C/C#N | -6.5% | 
CCCCC(CC)COP(=O)(OCC(CC)CCCC)OCC(CC)CCCC (stereo not given) |  | inactive
CCCCCCCCCCCCOCCO |  | inactive

SMILES | activity, negative = inhibition | Potency
CCCCCCCCCCCCCCCCBr | 4.99% [at 12.7 µM] | 
CCCCC(CC)COP(=O)(O)OCC(CC)CCCC (stereo not given) |  | inactive
C=C(C)C(=O)OC(C)C | -8.53% | 
Cc1cn([C@H]2C[C@H](F)[C@@H](CO)O2)c(=O)[nH]c1=O | -2.97% [at 28.5 µM] | 
CCCCCCCC(OC)OC | 2.08% [at 28.5 µM] | 
c1ccc2c(c1)Oc1ccccc1S2 |  | inactive
c1ccsc1 | -17% | 
CCC(C)c1ccccc1 (stereo not given) | 21.3% | 
C(=C\c1ccccc1)/c1ccccc1 | 0.703% | 
CCCCCCCCC(=O)OCC | -0.0984% | 
Nc1c2ccccc2nc2ccccc12 | 7.96% [at 28.5 µM] | 
CCCc1ccc(N)cc1 | 6.28% | 
Nc1ccc(Cl)c(N)c1 |  | inactive
O=C(O)Cc1ccc(CCNS(=O)(=O)c2ccc(Cl)cc2)cc1 | 13.6% [at 28.5 µM] | 
FC(F)(F)C(Cl)Br (stereo not given) | 6.76% | 
Cc1cccc(C)c1NC(=O)CN1CCCCCC1 | -7.86% [at 28.5 µM] | 
CC(C)=CCC/C(C)=C/C(=O)O | 0.457% | 
O=C1OC(=O)c2c(Cl)c(Cl)c(Cl)c(Cl)c21 |  | inactive
CCCN1C=CN(C)C1 |  | inactive
O=[N+]([O-])c1ccc(Oc2ccc([N+](=O)[O-])cc2)cc1 | 35.5% | 
